Compound activity from PubChem BioAssay.
Compounds with a hit are over-represented: about 4% of the library has one in this group of screens.
CCHFV vOTU inh: blocks the CCHF virus ovarian tumor domain protease; CCHFV vOTU protease, Pep-AMC fluorescence; inhibition, % at 11.5 µM; 370,000 tested, 0.55% active; AID 651958
Mtb FBA inh: inhibits M. tuberculosis FBA enzyme. P9WQA3. purified M. tuberculosis FBA, fluorescence read-out. inhibition, % at 1 µM. 360,000 tested, 2.3% active. AID 588726; in the data active means inhibition above about 27%
Target sequence (P9WQA3 whole entry, looked up): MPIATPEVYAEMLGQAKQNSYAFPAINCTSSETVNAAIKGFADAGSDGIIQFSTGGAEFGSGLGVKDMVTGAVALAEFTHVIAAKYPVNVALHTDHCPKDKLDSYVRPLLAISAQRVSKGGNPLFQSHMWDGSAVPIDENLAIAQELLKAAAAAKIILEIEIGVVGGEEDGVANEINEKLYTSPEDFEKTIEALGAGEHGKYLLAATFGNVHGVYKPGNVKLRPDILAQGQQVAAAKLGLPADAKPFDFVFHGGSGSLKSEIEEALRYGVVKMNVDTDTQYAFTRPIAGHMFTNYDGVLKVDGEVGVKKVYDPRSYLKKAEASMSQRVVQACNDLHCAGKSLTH
Mtb bLac sens: beta-lactam sensitization of Mtb H37Rv | 330,000 tested, 0.27% active | M. tuberculosis H37Rv growth with meropenem, percent inhibition | inhibition, % at 25 µM; call rule not given here;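 further: growth measured after seven days incubation then overnight dye step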
GDH-TPI inh: inhibits GDH-TPI coupling enzymes, artifact for Mtb FBA screen; AID 588335; GDH-TPI coupled enzyme counterscreen, NADH absorbance; inhibition, % at 4.8 µM; 360,000 tested, 1.2% active
MazEF act: increases E. coli MazEF RNase cleavage of RNA. FAM/BHQ RNA-DNA oligo cleavage fluorescence, 5 h. activation, % at 20 µM. 350,000 tested, 0.32% active. AID 504720; in the data active means activation above about 50%
Target sequence (P0AE70 whole entry, looked up): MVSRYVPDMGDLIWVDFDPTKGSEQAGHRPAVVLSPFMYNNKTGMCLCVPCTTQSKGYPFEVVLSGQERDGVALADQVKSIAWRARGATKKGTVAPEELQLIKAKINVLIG
Large screens that a line does not name were inactive. Unless noted, no stated cut-off is given here; in the data, active means inhibition above about 30%; inactive means the rest.

O=C(NCCCN1CCOCC1)c1sc2cc([N+](=O)[O-])ccc2c1Cl	Mtb FBA inh 54 (no result: CCHFV vOTU inh)
CCC(C)NC(=O)C1CCN(S(=O)(=O)c2ccc3[nH]c(=O)oc3c2)CC1 (centres undefined)	none (no result: Mtb FBA inh, Mtb bLac sens, GDH-TPI inh, MazEF act)
Cc1cc2oc(=O)cc(CN(C)Cc3cccc(F)c3)c2cc1C	none
Cc1ccsc1/C=C(\C#N)C(=O)NCc1ccco1	GDH-TPI inh 32
O=C(N/N=C/c1ccc(Br)s1)c1ccccn1	GDH-TPI inh 43
COc1ccc2c(c1OC)C(=O)OC2CC(=O)c1ccc(N(C)C)cc1 (centres undefined)	GDH-TPI inh 30.8
COC(=O)c1ccc(Oc2c(C)oc3c(CN4CCN(C)CC4)c(O)ccc3c2=O)cc1	Mtb FBA inh active, Mtb bLac sens inconclusive
Cc1ccc(NS(=O)(=O)c2cc(Br)cnc2N)c(Cl)c1	none
O=S1(=O)c2c(cccc2N2CC[C@@H](O)C2)O[C@H]2CCN1C2	none (no result: Mtb FBA inh, Mtb bLac sens, GDH-TPI inh, MazEF act)
COc1ccc2c(c(-c3ccccc3)cn2C)c1-c1ccccc1	none (no result: Mtb FBA inh, Mtb bLac sens, GDH-TPI inh, MazEF act)
CCCOc1ccc(NC(=O)C2CC(=O)N/C(=N/N=C(C)/C=C/c3ccc(N(C)C)cc3)S2)cc1 (centres undefined)	GDH-TPI inh 32.2
COc1ccc(-c2cc(C(F)(F)F)nc(SCC(=O)N(C)Cc3cn(C)nc3C)n2)cc1OC	GDH-TPI inh 40.9
COC(=O)c1cc(-c2cc(Cl)cc(Cl)c2)c(=O)n2c1CCC2	none (no result: Mtb FBA inh, Mtb bLac sens, GDH-TPI inh, MazEF act)
CCOc1ccc(-n2c(SCC(=O)Nc3ccc(S(=O)(=O)Nc4cc(C)nc(C)n4)cc3)nnc2-c2ccco2)cc1	none (no result: Mtb FBA inh, Mtb bLac sens, GDH-TPI inh, MazEF act)
COc1ccc(/C=N/NC(=O)c2cccnc2)c2ccccc12	GDH-TPI inh 36
O=C(Cn1nnc(-c2ccc(N3CCOCC3)cc2)n1)c1ccc(F)cc1	none (no result: Mtb FBA inh, Mtb bLac sens, GDH-TPI inh, MazEF act)
Cc1nc2c(S(=O)(=O)c3ccccc3)cnn2c(C)c1C	Mtb FBA inh 44
Cc1cccc(NC(=S)NC(=O)/C=C/c2ccco2)c1	none
CCOP(=O)(OCC)c1nc(-c2ccc(Br)cc2)oc1N1CCCCC1	none
CCCc1cc(NCCCO)n2c(nc3ccccc32)c1C#N	Mtb FBA inh active
COc1ccccc1NC(=O)N(Cc1cc2cc(OC)c(OC)cc2[nH]c1=O)CC1CCCO1 (centres undefined)	GDH-TPI inh 34
CCCCNC(=O)NS(=O)(=O)c1ccc(NC(=O)CSc2nnc(-c3cccs3)n2-c2ccc(OC)cc2)cc1	none (no result: Mtb FBA inh, Mtb bLac sens, GDH-TPI inh, MazEF act)
COc1ccc(/C(O)=C2/C(=O)C(=O)N(CCN3CCOCC3)C2c2cccnc2)cc1OC (centres undefined)	none
CC(=O)N1CCN(C(=O)CCn2nnc3ccccc32)CC1	none (no result: Mtb FBA inh, Mtb bLac sens, GDH-TPI inh, MazEF act)
O=C1COc2ccccc2C(c2nnnn2-c2ccc3ccccc3c2)N1C1CC1 (centres undefined)	none (no result: Mtb FBA inh, Mtb bLac sens, GDH-TPI inh, MazEF act)
Cc1ccc2oc(=O)c3cnn(CC(=O)N4CCN(c5cccc(C(F)(F)F)c5)CC4)c3c2c1	none (no result: Mtb FBA inh, Mtb bLac sens, GDH-TPI inh, MazEF act)
Cc1cc(NCCCN(C)C)n2c(nc3ccccc32)c1C#N	Mtb FBA inh active
CCOC(=O)CC[C@@]1(C(=O)OCC)C[C@@H](CC(=O)NCC23CC4CC(CC(C4)C2)C3)C(=O)N2CCCC=C21	none (no result: Mtb FBA inh, Mtb bLac sens, GDH-TPI inh, MazEF act)
CCOc1ccccc1NC(=O)c1nnn(CC(=O)Nc2ccc3c(c2)OCO3)c1N	none
CCc1c(C)c2cc(Cl)c(O)c(CN3CCCC3)c2oc1=O	Mtb FBA inh active
CCOc1ccc(-n2c(O)c(/C=C3\C=Nc4ccccc43)c(=O)[nH]c2=O)cc1	MazEF act 120
Cc1ccccc1C(=O)N=c1ccn(-c2nc3ccccc3nc2NS(=O)(=O)c2ccc(F)cc2)cc1	none
COc1cccc(/C=N/NC(=O)c2cc3c(OC)cccc3[nH]2)c1O	none
CN(/C=C/C(=O)C(F)(F)F)Cc1ccccc1	GDH-TPI inh 32
CN1C(=O)C[C@@](C#N)(C(=O)NCc2ccc3c(c2)OCO3)[C@H]1c1ccccc1	none (no result: Mtb FBA inh, Mtb bLac sens, GDH-TPI inh, MazEF act)
Cn1c(=O)c(=O)n(C)c2cc(S(=O)(=O)N3CCN(Cc4ccc(F)cc4)CC3)ccc21	none (no result: Mtb FBA inh, Mtb bLac sens, GDH-TPI inh, MazEF act)
O=C(NC1=N[C@@]2(C=C3CCCCC3n3c(=O)n(-c4ccccc4)c(=O)n32)[C@H](Cc2ccccc2)N1Cc1ccccc1)c1ccccc1 (some centres undefined)	none (no result: Mtb FBA inh, Mtb bLac sens, GDH-TPI inh, MazEF act)
CC(C)(C)c1ccc(-c2nnc(SCC(=O)Nc3ccc(S(=O)(=O)Nc4nccs4)cc3)n2-c2ccc(Cl)cc2)cc1	none (no result: Mtb FBA inh, Mtb bLac sens, GDH-TPI inh, MazEF act)
Cn1c(=O)c2[nH]c(SCC(=O)NCCc3cccc(F)c3)nc2n(C)c1=O	none (no result: Mtb FBA inh, Mtb bLac sens, GDH-TPI inh, MazEF act)
COc1ccc(NC(=O)CSc2nc3nc(C)cc(C)c3c(=O)[nH]2)cc1OC	none
Fc1ccc(-c2ccnc3nc(N4CCOCC4)nn23)cc1	Mtb FBA inh 51.5
CSc1nc2nccc(/C=C\c3ccccc3)n2n1	GDH-TPI inh 31
CCCn1c(=O)[nH]c(=O)c2c1nc(-c1ccc(C#N)cc1)n2CCOC	Mtb FBA inh active
COc1ccc(/C=C/C(=O)NC(=S)Nc2ccc(C(=O)O)cc2)cc1	GDH-TPI inh 50
COc1cc(C2Nc3ccc4ccccc4c3C3=C2C(=O)CC(C)(C)C3)ccc1OCC(=O)O (centres undefined)	Mtb FBA inh 121
Cc1cc(OCc2cn(CC(=O)c3ccc(O)cc3)nn2)ccc1[N+](=O)[O-]	GDH-TPI inh 41 (no result: Mtb bLac sens)
COc1cccc(C2C3=C(CCCC3=O)Nc3[nH]n(-c4ccccc4)c(=O)c32)c1 (centres undefined)	none
Nc1ccc(-c2cn3cccnc3n2)cc1	GDH-TPI inh 38 (no result: Mtb bLac sens)
Nc1nc2nccc(-c3ccco3)n2n1	Mtb FBA inh active
C=CCOC(=O)C(C#N)c1nc2ccccc2nc1N1CCN(c2ccccc2OC)CC1 (centres undefined)	none
O=C(CO)N/N=C/c1cccc(Cl)c1Cl	none
COc1ccc(-c2nc(C#N)c(N3CCC(C)CC3)o2)cc1	Mtb FBA inh 114.6
NNS(=O)(=O)c1ccc(N2CCCC2=O)c([N+](=O)[O-])c1	MazEF act 227
COc1ccc(C(=O)N/C(=C\c2cn(C)c3ccccc23)C(=O)NCCCn2ccnc2)cc1	GDH-TPI inh 41
CC1=Nc2ccccc2/C1=C\c1nc(-c2ccccc2)oc1O	none
Cc1cnc(C(=O)OCC(=O)C23CC4CC(CC(C4)C2)C3)cn1	none
Nc1ncc(-c2ccc([N+](=O)[O-])cc2)cn1	Mtb bLac sens inconclusive, GDH-TPI inh 54.3
Oc1c(C(Nc2cccc(C(F)(F)F)c2)c2ccncc2)ccc2cccnc12 (centres undefined)	none
CCCCc1cc(=O)oc2c(CN3CCN(C)CC3)c(O)ccc12	Mtb FBA inh active
COc1cccc(CNC(=O)Cn2ncn3cccc3c2=O)c1OC	MazEF act 71.2
COc1ccc(N=c2oc3c(OC)cccc3cc2C(=O)NCc2ccco2)cc1OC	MazEF act 344 (no result: CCHFV vOTU inh)
CN(C)Cc1c(O)ccc2cc(-c3nc4ccccc4n3C)c(=O)oc12	Mtb FBA inh active
CCc1ccc2c(CN3CCN(Cc4ccccc4)CC3)cc(=O)oc2c1	none
Cc1cccc(C)c1NC(=O)/C(C#N)=C/c1ccsc1	none
C=CCn1c(O)c(C=Nc2ccc(OC)cc2C)c(=O)[nH]c1=O	GDH-TPI inh 43
COc1ccc(-c2nn(-c3ccccc3)cc2/C=N/NS(=O)(=O)c2ccccc2)cc1	none
N#Cc1c(-c2ccccc2)nc(SCC(=O)N2c3ccccc3Sc3ccccc32)[nH]c1=O	CCHFV vOTU inh 32.6
O=C(O)c1ccc(NN=Cc2cc(=O)[nH]c(=O)[nH]2)cc1	GDH-TPI inh 40 (no result: Mtb bLac sens)
Nc1ccc(-c2nc3cc(N)ccc3n2CCO)cc1	Mtb FBA inh active
